Screening data: PubChem, National Center for Advancing Translational Sciences (NCATS)
Six1-Eya2 inh: blocks human Six1 binding to Eya2. 0.56% of 360,000 active. activity change, % (no concentration beside the values). Q15475+O00167. AlphaScreen GST-Six1/His-Eya2 binding, biochemical; stronger effect = lower value; in the data active = activity change below about -65%; inconclusive = mostly about -30% to -63%
Target sequence (O00167 whole entry, looked up): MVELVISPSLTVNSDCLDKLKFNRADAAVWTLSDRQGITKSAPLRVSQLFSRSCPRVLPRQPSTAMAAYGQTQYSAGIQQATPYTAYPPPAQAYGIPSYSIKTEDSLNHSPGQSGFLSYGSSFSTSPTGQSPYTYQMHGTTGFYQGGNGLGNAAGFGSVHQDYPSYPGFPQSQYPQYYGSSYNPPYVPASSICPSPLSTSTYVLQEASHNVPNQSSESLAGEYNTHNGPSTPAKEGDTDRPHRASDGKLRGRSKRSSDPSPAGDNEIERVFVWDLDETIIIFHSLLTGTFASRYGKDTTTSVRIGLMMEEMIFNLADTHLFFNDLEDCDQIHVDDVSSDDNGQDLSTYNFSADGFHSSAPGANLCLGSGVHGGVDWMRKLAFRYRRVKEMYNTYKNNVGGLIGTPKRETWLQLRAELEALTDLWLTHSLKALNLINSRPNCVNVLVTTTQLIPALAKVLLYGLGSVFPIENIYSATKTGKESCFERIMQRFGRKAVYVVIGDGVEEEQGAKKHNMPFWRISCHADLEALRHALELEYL
Target sequence (Q15475 whole entry, looked up): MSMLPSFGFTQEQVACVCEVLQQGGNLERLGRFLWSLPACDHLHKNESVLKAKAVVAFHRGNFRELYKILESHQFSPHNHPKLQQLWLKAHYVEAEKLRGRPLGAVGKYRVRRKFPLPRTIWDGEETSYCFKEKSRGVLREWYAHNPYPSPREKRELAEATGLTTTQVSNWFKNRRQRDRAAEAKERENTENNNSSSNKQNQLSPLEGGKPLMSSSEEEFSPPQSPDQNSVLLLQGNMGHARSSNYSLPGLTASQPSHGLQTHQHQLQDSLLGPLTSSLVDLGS
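Compounds are tested against tagged Six1 and Eya2 proteins bridged by glutathione donor and nickel acceptor beads; after a one-hour incubation at 37 °C without light, AlphaScreen emission is recorded.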
VP16 counter: inhibits Gal4-VP16 luciferase reporter, ROR gamma counter-screen. Drosophila S2 Gal4-VP16 UAS-luciferase, luminescence, 20 h. Potency, µM (highest dose often 53.6 µM), usual class: inhibitors. 3.5% of 310,000 active. AID 2546;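 also: Gal4-VP16 expression switched on by copper sulfate through the metallothionein promoter; nearly all actives have a fitted effect of over 50% in size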
p53 reactivation: restores transcriptional activity of mutant p53; H1299 p53-A138V BP100-luciferase reporter, luminescence, 24 h; AID 504706; 0.063% of 320,000 active; Potency, µM (titrated, usually from 92.2 µM), usual class: activators; also: nearly all actives have a fitted effect of over 45% in size
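p53-null H1299 cells stably carrying temperature-sensitive p53-A138V and a BP100-luciferase reporter were pinned with compounds (4-point, 1:5 series) and held 24 hrs at 37 deg C. Luminescence was read 10 min after detection reagent.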
RORgamma inh: ROR gamma (mouse) transcription inhibition; Drosophila S2 Gal4-RORgamma UAS-luciferase reporter, 20 h; Potency, µM (highest dose often 53.6 µM), most hits filed as inhibitors; 5.4% of 310,000 active; also: nearly all actives have a fitted effect of over 60% in size
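Luciferase reporter read in Schneider cells carrying Gal4-RORγ (mouse) and UAS-Photinus luciferase; cells given compound 1 h before 700 uM copper sulfate induction, then incubated 20 h at ambient temperature.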
CtBP-E1A inh: blocks the CtBP interaction with E1A; activity change, % (no concentration beside the values); 0.49% of 340,000 active; AID 651724; AlphaScreen GST-E1A/His-CtBP binding, 1536-well; stronger effect = lower value; in the data active = activity change below about -65%; inconclusive = mostly about -30% to -63%
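In 5 uL wells, 23 nL compound meets equimolar GST-E1A and His-CtBP (5X stock 125 nM each) for 2 h, 37 °C. Beads (5X, 50 ug/mL) then 1 h, 37 °C, dark.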
Numbers stand for hits; [ ] = another dose, or the depositor's remark. Sampled rows, rich in hits. Any-hit rate of the full collection: about 5.4%. Unless noted, calls follow the shape of the dose curve; as a rule, active = well fitted curve in the direction sought with a large enough effect; inconclusive = small, poorly fitted or top-dose-only effect, or another doubt; inactive = no such curve, though single readings can be large; an effect the other way counts as inactive or inconclusive.

How did CC(C)(C)C(=O)N1CCN(c2ccc3c(c2)C2CC3CCN2C(=O)OCc2ccccc2)CC1 (configuration not stated) do in these assays?
Six1-Eya2 inh: inactive; CtBP-E1A inh: inactive

How did COC(=O)[C@H]1C[C@H]2CC[C@H](O)C[C@H]2N1Cc1c(F)cccc1Cl do in these assays?
VP16 counter: inactive; RORgamma inh: inactive

What do the screens show for `O=C(NCCc1ccccc1)c1cccc(N2CCCC2=O)c1`?
Six1-Eya2 inh: inactive; VP16 counter: 10µM; p53 reactivation: inactive; RORgamma inh: 11µM

How did Cc1nc(N)[nH]c(=O)c1CCCNS(=O)(=O)c1ccc([N+](=O)[O-])cc1 do in these assays?
Six1-Eya2 inh: inactive; CtBP-E1A inh: inactive

How did Cc1cccc(-c2nsc(SCC(=O)Nc3ccc4c(c3)OCO4)n2)c1 do in these assays?
Six1-Eya2 inh: inactive; VP16 counter: inactive; p53 reactivation: inconclusive; RORgamma inh: inactive; CtBP-E1A inh: inactive

What do the screens show for `CCOc1ccc(N(CC(=O)Nc2cc(OC)cc(OC)c2)S(=O)(=O)c2c(C)[nH]c(=O)[nH]c2=O)cc1`?
Six1-Eya2 inh: inactive; VP16 counter: inactive; p53 reactivation: inactive; RORgamma inh: inactive; CtBP-E1A inh: inactive

Results for COC(=O)c1ccc(C(NC(=O)OCc2ccccc2)/C(F)=C/[C@@H](C)C(=O)N(C)Cc2cccnc2)cc1 (some centres not stated) ?
VP16 counter: inactive; RORgamma inh: inactive

How did Clc1ccccc1-c1cc(NCc2cccnc2)ncn1 do in these assays?
VP16 counter: inactive; RORgamma inh: inactive

Results for COCCNC(=S)N/N=C(\C)c1ccccc1F ?
Six1-Eya2 inh: inactive; VP16 counter: 20µM; p53 reactivation: inactive; RORgamma inh: 3.55µM; CtBP-E1A inh: inactive

Results for Cc1noc(C)c1C(=O)NCc1ccccc1Br ?
Six1-Eya2 inh: inactive; VP16 counter: inactive; p53 reactivation: inactive; RORgamma inh: inactive; CtBP-E1A inh: inactive

What do the screens show for `CCNc1ncc2nc(-c3ccc(Cl)cc3)c(=O)n(C3CC3)c2n1`?
VP16 counter: inactive; RORgamma inh: inactive

Results for Cc1ccc(NC(=S)NC(C)CCc2ccccc2)cc1C (configuration not stated) ?
Six1-Eya2 inh: inactive; VP16 counter: 6.31µM; p53 reactivation: inactive; RORgamma inh: 3.98µM; CtBP-E1A inh: inactive

How did O=C(c1ccc(Cl)cc1)n1c(NCc2ccccc2)n[nH]c1=S do in these assays?
Six1-Eya2 inh: inactive; VP16 counter: inactive; p53 reactivation: inactive; RORgamma inh: inactive; CtBP-E1A inh: inactive

How did COc1cccc(C(=O)NC2=NCCS2)c1 do in these assays?
Six1-Eya2 inh: inactive; VP16 counter: inconclusive; p53 reactivation: inactive; RORgamma inh: 10µM; CtBP-E1A inh: inactive

What do the screens show for `O=C(O)CNC(=O)c1ccc([N+](=O)[O-])cc1`?
VP16 counter: inactive; RORgamma inh: inactive

What do the screens show for `CCNC(=S)N1N=C2c3ccccc3CCC2C1c1ccc(F)cc1` (configuration not stated)?
Six1-Eya2 inh: inactive; VP16 counter: inconclusive; p53 reactivation: inactive; RORgamma inh: 8.91µM; CtBP-E1A inh: inactive

Results for O=C(O)c1c2c(nc3ccccc13)/C(=C/c1ccc(O)cc1)CC2 ?
Six1-Eya2 inh: inconclusive; VP16 counter: 13µM; p53 reactivation: inactive; RORgamma inh: 7.9µM

How did O=[N+]([O-])c1ccccc1/C=C/C=N/Nc1nc(N2CCCCC2)nc(N2CCCCC2)n1 do in these assays?
Six1-Eya2 inh: inactive; VP16 counter: inactive; p53 reactivation: inactive; RORgamma inh: 11µM; CtBP-E1A inh: inactive

What do the screens show for `Cc1occc1C(=O)N/N=C/c1ccc(Br)s1`?
Six1-Eya2 inh: inactive; VP16 counter: 10µM; p53 reactivation: inactive; RORgamma inh: 6.3µM; CtBP-E1A inh: inactive

Results for COc1ccc(S(=O)(=O)N2c3ccccc3OCC2C(C)(C)C)cc1 (configuration not stated) ?
Six1-Eya2 inh: inactive; VP16 counter: 15.8µM; p53 reactivation: inactive; RORgamma inh: inactive; CtBP-E1A inh: inactive

Results for O=C(NNC(=S)NC1CCCCC1)c1ccccc1O ?
Six1-Eya2 inh: inactive; VP16 counter: inactive; p53 reactivation: inactive; RORgamma inh: 14.1µM; CtBP-E1A inh: inconclusive

Results for CCOC(=O)OCC1OC(c2ccc(C(C)=O)cc2)C=CC1OC(=O)OCC (configuration not stated) ?
VP16 counter: inactive[10 µM]; RORgamma inh: inactive[10 µM]

Results for COC(=O)[C@@H](Cc1c[nH]c2ccccc12)NC(=O)c1ccc2c(c1)OCO2 ?
Six1-Eya2 inh: inactive; VP16 counter: inconclusive; p53 reactivation: inactive; RORgamma inh: 8.9µM; CtBP-E1A inh: inactive

What do the screens show for `COc1cc(-c2nc(-c3ccc4c(c3)-c3ccccc3S4(=O)=O)c(-c3ccccc3)[nH]2)cc(OC)c1O`?
Six1-Eya2 inh: inactive; VP16 counter: 4.47µM; p53 reactivation: inactive; RORgamma inh: inconclusive; CtBP-E1A inh: inactive

Results for COc1cccc(C(=O)NCC(=O)OCC(=O)C(C)(C)C)c1 ?
Six1-Eya2 inh: inactive; VP16 counter: inactive; p53 reactivation: inactive; RORgamma inh: 2.5µM

What do the screens show for `COc1cccc(C2NC(c3cccc(OC)c3O)C(C)C(=O)C2C)c1O` (configuration not stated)?
Six1-Eya2 inh: inactive; VP16 counter: 4.5µM; p53 reactivation: inactive; RORgamma inh: 3.2µM; CtBP-E1A inh: inactive

How did OC[C@@H]1OC(O)[C@@H](O)[C@H](O)[C@@H]1O (some centres not stated) do in these assays?
VP16 counter: inactive; RORgamma inh: inactive

Results for CC(=O)COc1ccc2c(c1C)O/C(=C\c1ccco1)C2=O ?
Six1-Eya2 inh: inactive; VP16 counter: inactive; p53 reactivation: inactive; RORgamma inh: 10µM

How did CN(Cc1ccccc1)C(=O)CC(=O)N(C)Cc1ccccc1 do in these assays?
Six1-Eya2 inh: inactive; VP16 counter: inactive; p53 reactivation: inconclusive; RORgamma inh: inactive; CtBP-E1A inh: inactive

What do the screens show for `c1ccc2c(c1)CCN(c1nc(CN3CCOCC3)nc3sc4c(c13)CCCC4)C2`?
Six1-Eya2 inh: inactive; VP16 counter: inconclusive; p53 reactivation: inactive; RORgamma inh: 11.2µM; CtBP-E1A inh: inactive

How did Cc1ccc2c(c1)C1(C(=O)N2)N2CCCC2C(C(=O)c2ccc3ccccc3c2)C12C(=O)Nc1ccccc12 (configuration not stated) do in these assays?
Six1-Eya2 inh: inactive; VP16 counter: inconclusive; RORgamma inh: inconclusive; CtBP-E1A inh: inactive

Results for COc1ccc(S(=O)(=O)N(C)CC(=O)NC2CC2)cc1OC ?
Six1-Eya2 inh: inactive; VP16 counter: inactive; p53 reactivation: inactive; RORgamma inh: inconclusive; CtBP-E1A inh: inactive

What do the screens show for `COc1ccc(N2CCC(CNC(=S)Nc3ccc(C)cc3C)C2)cc1` (configuration not stated)?
Six1-Eya2 inh: inconclusive; VP16 counter: inconclusive; p53 reactivation: inactive; RORgamma inh: 0.63µM; CtBP-E1A inh: inactive

What do the screens show for `CC(=C/c1ccccc1)/C=N/n1c(C)n[nH]c1=S`?
Six1-Eya2 inh: inactive; VP16 counter: 6.3µM; p53 reactivation: inactive; RORgamma inh: 8.9µM
